# Screening results (PubChem BioAssay)
# Sampled rows, rich in hits. Any-hit rate of the full collection: about 21%.
# CYP2C19 inh: human CYP2C19 inhibition | inhibition, % at 5 µM | CYP2C19 Supersomes, luciferin-H EGE luminescence, 30 min | P33261 | AID 778 | actives 21% (n = 96,000);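 active means CYP2C19 inhibition above a set limit at 5 µM in the primary screen, cut at about 50% in these data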;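 further: plate controls were negative control wells for no effect and 2.5 mM tranylcypromine positive control for full effect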
# Target sequence (P33261 whole entry, looked up): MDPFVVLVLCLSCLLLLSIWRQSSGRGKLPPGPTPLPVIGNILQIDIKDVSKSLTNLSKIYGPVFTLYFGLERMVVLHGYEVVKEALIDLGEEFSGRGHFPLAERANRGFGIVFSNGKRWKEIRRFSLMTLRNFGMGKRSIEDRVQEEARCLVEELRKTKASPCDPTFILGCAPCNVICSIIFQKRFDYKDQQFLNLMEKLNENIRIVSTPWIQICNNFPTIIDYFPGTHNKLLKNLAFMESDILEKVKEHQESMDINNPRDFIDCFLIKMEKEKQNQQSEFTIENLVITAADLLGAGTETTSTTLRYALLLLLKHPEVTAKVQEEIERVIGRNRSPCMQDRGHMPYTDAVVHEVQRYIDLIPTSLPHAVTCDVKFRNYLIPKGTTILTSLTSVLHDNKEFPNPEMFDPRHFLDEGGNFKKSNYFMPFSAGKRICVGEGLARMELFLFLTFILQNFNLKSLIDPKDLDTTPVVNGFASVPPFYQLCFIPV
# MRP resist rev: MRP-mediated drug resistance reversal; H69AR cells + 2 uM doxorubicin, CellTiter-Glo, 72 h; differential viability (reversal), % at 10 µM; actives 0.04% (n = 85,000); AID 602;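 active means viability drop by adding the cancer drug above about 55%, with treated viability meeting a 40% cutoff, limit read from the data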;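 further: viability without doxorubicin minus viability with 2 µM doxorubicin for each compound; larger differential means the compound sensitizes cells more to doxorubicin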
# CYP2C9 act: CYP2C9 (human) activation; P11712; recombinant CYP2C9, luciferin-H conversion, luminescence; active compounds read high; factor 1 = untreated enzyme, 0 = blocked; activation factor at 5 µM; actives 1.4% (n = 96,000); AID 1024;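 active means activation factor of 2 or more for CYP2C9 at a 5 µM dose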;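 further: 0 = sulfaphenazole-blocked wells and 1 = vehicle-only wells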
# CYP2C9 inh: human CYP2C9 inhibition | CYP2C9 Supersomes, luciferin-H conversion, luminescence | inhibition, % at 5 µM | actives 20% (n = 96,000) | AID 777;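 active means blocking of liver enzyme CYP2C9 beyond about 50% at 5 µM, limit read from the data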
# MRP-1 activ: activators of MRP-1. H69AR cells + doxorubicin, viability rescue, CellTiter-Glo. viability increase, % at 10 µM. actives 0.61% (n = 140,000);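 active means viability gain under doxorubicin at or above a set limit, the compound median plus 3 SD, cut at about 4.7% in these data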;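 further: MRP-1 overexpressing cells given doxorubicin 25 µM after compound pretreatment; 18-22 h compound pretreatment then 72 h with doxorubicin before readout; 0% = doxorubicin-only wells and 100% = vehicle-treated cells without doxorubicin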
# CYP2C19 act: activators of human cytochrome P450 2C19; 96,000 tested, under 10 active; recombinant CYP2C19, luciferin-H EGE luminescence; active compounds read high; 0 = fully inhibited enzyme, 1 = untreated enzyme; AID 1025; activation factor at 5 µM; P33261;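 active means activation factor of at least 2 at 5 µM in the primary screen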;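 further: 0 = wells with 2.5 mM tranylcypromine and 1 = vehicle-only wells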
# * = called active by the depositor; / = no result given.
SMILES,CYP2C19 inh,MRP resist rev,CYP2C9 act,CYP2C9 inh,MRP-1 activ,CYP2C19 act
COc1cccc(-c2[nH]nc3c2C(c2ccoc2)C(C#N)=C(N)O3)c1 (centres undefined),87*,12,0.5,50,1,0.1
COCCCNC(=O)c1c(NC(=O)c2cccs2)sc2c1CCCC2,9,-40,0.7,30,-2,0.9
COC(=O)c1cc(C(=O)OCC(=O)Nc2ccccc2OC(F)F)cc([N+](=O)[O-])c1,/,/,/,/,3,/
CC(=O)c1ccc(NS(=O)(=O)c2ccc(CC(C)C)cc2)cc1,67*,16,0.1,86*,-3,0.3
COCc1cc(C)nc(N2CCNCC2)c1C#N,-9,-13,1.1,-15,0,1.1
Cc1ccc(CNC(=O)CCS(=O)(=O)c2ccc(Br)s2)o1,5,/,1.1,-12,-2,1
CC1CCc2nc(NC(=O)CN3CCN(c4ccc(F)cc4)CC3)sc2C1 (centres undefined),6,11,0.8,16,-2,0.9
CS(=O)(=O)N(Cc1ccccc1)c1ccccc1C(=O)Nc1ccccc1C(=O)NCc1ccco1,89*,11,0.2,84*,-1,0.1
O=C(Nc1nncs1)C1c2ccccc2Oc2ccccc21,54*,-7,0.7,34,0,0.5
O=C(Cc1cccs1)N1CCCC(c2nc3c(nnn3Cc3ccccc3Cl)c(=O)[nH]2)C1 (centres undefined),66*,34,0.1,91*,-4,0.3
CC(C)C(=O)Nc1ccccc1C(=O)OCC(=O)c1ccc2c(c1)OCCO2,/,/,/,/,-3,/
CC(=O)N(c1cccc(C)c1)C1SC(=O)N(c2ccccc2)C1=O (centres undefined),68*,-5,0.6,44,1,0.3
S=C(Nc1cccc2ccccc12)N1CCN(c2ncccn2)CC1,58*,/,0.7,25,-2,0.4
O=C(c1ccc2c(c1)OCO2)N1CCCc2ccccc21,83*,2,1,4,-1,0.2
CCOC(=O)C1=C(C)N(C)C(C)=C(C(=O)OCC)C1c1ccccn1,50*,17,0.1,86*,1,0.5
O=S(=O)(c1cc(Cl)ccc1Br)N1CCOCC1,39,9,2.9*,-191,-1,0.6
Cc1ccccc1Nc1cc2ccccc2c(=O)[nH]1,31,/,0.9,14,-2,0.7
Cc1onc(-c2c(F)cccc2Cl)c1C(=O)Nc1ccc(S(=O)(=O)Nc2ncccn2)cc1,-15,7,1.1,-12,-1,1.1
CCOP(=O)(OCC)C(NC(=O)Nc1ccccc1)c1ccccc1 (centres undefined),/,/,/,/,-1,/
COCCn1c(C)cc(C(=O)COC(=O)c2c(C)nn(Cc3ccccc3)c2C)c1C,61*,1,0.9,14,-1,0.4
Clc1ccc(CSc2ncnc3nc[nH]c23)cc1,/,/,/,/,0,/
CCOc1ccc(NC(=O)CN(C)CC(=O)Nc2ccccc2SC)cc1OCC,/,/,/,/,-3,/
COc1ccc(CNC(=O)CN2CCC(C(=O)c3ccc(OC)cc3)CC2)cc1,63*,-8,0.3,70*,-2,0.4
O=C(CSCC(=O)N1CCCCC1)Nc1nc(-c2cccs2)cs1,40,0,0.7,32,-3,0.6
CCC(=O)Nc1ccccc1C(=O)OC(c1ccccc1)c1ccccc1,/,/,/,/,-3,/
SMILES,CYP2C19 inh,MRP resist rev,CYP2C9 act,CYP2C9 inh,MRP-1 activ,CYP2C19 act
Cn1c(SCC(=O)Nc2ccccc2F)nnc1-c1ccc(S(=O)(=O)N2CCOCC2)cc1,1,9,1,1,-1,1
CC1CCN(C(=O)COc2ccccc2F)CC1,25,-4,1,-2,-2,0.8
Cc1cccc(C)c1NC(=S)Nc1c(C)n(C)n(-c2ccccc2)c1=O,/,/,/,/,-1,/
O=C(CN1CC(c2ccccc2)CC1=O)N/N=C/c1cc(Br)ccc1O (centres undefined),/,/,/,/,1,/
CCc1c(C#N)c(SCCC(=O)Nc2ccc(F)cc2)nc2c1C(=O)CC(C)(C)C2,98*,/,0,97*,-5,0
N#Cc1cccc(Cn2nnc(-c3ccccc3)n2)c1,69*,3,0.6,37,-1,0.3
COc1ccc(-c2nc(CSCC(=O)NC3CCCc4ccccc43)c(C)o2)cc1OC (centres undefined),61*,-11,0.3,66*,-1,0.4
CCOC(=O)c1ccc(COC(=O)c2cc3ccccc3oc2=O)o1,52*,42,0.9,8,0,0.5
O=c1cc(C23CC4CC(CC(C4)C2)C3)[nH][nH]1,-21,2,0.4,56*,-1,1.2
CC1(C)CC(=O)/C(=C\c2cccc([N+](=O)[O-])c2)C(C)(C)N1,/,/,/,/,-5,/
C=CCn1c(SCC(=O)Nc2cc(C)c(Cl)cc2OC)nnc1-c1ccco1,27,-2,0.8,21,0,0.7
CCCN1C(=O)/C(=C/c2ccco2)SC1=Nc1ccc(OC)cc1,10,/,0.7,28,-1,0.9
CCOC(=O)/C=C1\SCC(=O)N1CC(=O)NCc1cccc(Cl)c1,/,/,/,/,-1,/
CC(C)(C)n1nnnc1C(c1ccc(F)cc1)N(Cc1ccc(F)cc1)Cc1ccco1 (centres undefined),37,14,0.3,65*,0,0.6
COc1ccc(/C=N/NS(=O)(=O)c2ccccc2)cc1OS(=O)(=O)c1ccccc1,33,/,0.1,94*,-1,0.7
CN1CCN(C(=O)/C(=C\c2cccs2)NC(=O)c2ccco2)CC1,/,/,/,/,-3,/
Cc1noc(C)c1CSc1nc2ccccc2n1CCc1ccccc1,63*,10,0.4,62*,-3,0.4
Cc1oc2cc(O)ccc2c(=O)c1N1C(=O)c2ccccc2C1=O,-8,-6,2.2*,-118,0,1.1
COc1cccc(/C(O)=C2/C(=O)C(=O)N(CCN3CCOCC3)C2c2cccs2)c1 (centres undefined),18,3,0.9,10,-2,0.8
CCOC(=O)N1CCC2(CC1)C(C#N)=C(N)Oc1n[nH]c(C)c12,50*,-14,0.7,33,1,0.5
CCOc1ccc(NC(=O)c2cn(-c3ccc(OCC)cc3)c(=O)c3cc(OC)c(OC)cc23)cc1,20,-6,0.6,39,1,0.8
O=C(c1cnccn1)N1CCN(S(=O)(=O)c2ccc3ccccc3c2)CC1,95*,13,0.8,17,-1,0.1
Brc1ccc2ncnc(NCc3ccccc3)c2c1,74*,1,0.5,49,-4,0.3
COc1ccc(CCNC(=O)Cn2cnc3ccccc3c2=O)cc1OC,/,/,/,/,-2,/
Cc1ccc(-c2ccc(SCC(=O)Nc3nonc3C)nn2)cc1,28,-5,0.1,86*,-2,0.7
Cc1cc(C)nc(NC(=O)C(c2ccccc2)c2ccccc2)c1,/,/,/,/,-2,/
